This note sets out measurements from PubChem BioAssay AID624405 (Broad Institute, 2012).

Structures are written as SMILES. Among all 1,900 compounds or so, about 250 (13%) were called active. Not shown: some 4% with an inconclusive outcome. A selection follows. Measured potencies and affinities stand elsewhere. Unmarked numbers belong to inactive results.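 Rule for the calls: active = fitted curve reaches 40% rescue activity at or below the top valid dose, in every test run; inconclusive = test runs disagree, some active and some inactive; inactive = every run misses the threshold or moves the wrong way.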

This assay in a line: suppressors of statin myotoxicity in myotubes, dose response, cell-based, C2C12 myotubes, ATP luminescence, cherry pick (AID 624405).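 Note: myotubes are challenged with simvastatin at 10 µM to lower ATP.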 Conditions: C2C12 myotubes + simvastatin, 48 h, scaled: DMSO wells 0, geranylgeraniol wells 100; series mostly up to 19.5 µM; rescue activity (ATP increase): at the top concentration.
As to `O=C(COC(=O)CNC(=O)c1ccc(Br)o1)Nc1ccc2c(c1)OCCO2`, the “rescue activity (ATP increase)” value was 20.8%.

With `COc1ccc(C(=O)N2CCc3cc(OC)c(OC)cc3C2)cc1OC`, the “rescue activity (ATP increase)” value is 14.1%.

On to `COc1ccc(C(=O)N2CCN(C(=O)c3cc(OC)c(OC)c(OC)c3)CC2)cc1`, for which the “rescue activity (ATP increase)” value was -13.4%.

For `N#Cc1cc2c(nc1SCC(=O)N1CCCCC1)CCCCC2`, the “rescue activity (ATP increase)” value was 7.11%.

For `CC(C)(C)C(=O)Nc1ccccc1N1CCN(C(=O)c2ccc(Cl)cc2)CC1`, the “rescue activity (ATP increase)” value is 47.4%.

For the molecule `C[C@@H]1CN([C@H](C)CO)C(=O)Cc2cc(NC(=O)Cc3cn(C)c4ccccc34)ccc2O[C@@H]1CN(C)Cc1ccc(Cl)c(Cl)c1`, the “rescue activity (ATP increase)” value was 28.1%.

With `C[C@H]1CN([C@@H](C)CO)C(=O)Cc2cc(NC(=O)Cc3cn(C)c4ccccc34)ccc2O[C@@H]1CN(C)Cc1ccc(Cl)c(Cl)c1`, the “rescue activity (ATP increase)” value is 28.9%.

On to `C[C@@H]1CN([C@@H](C)CO)C(=O)c2cc(NC(=O)C3CCCCC3)ccc2O[C@@H]1CN(C)Cc1ccc(Cl)c(Cl)c1`, for which the “rescue activity (ATP increase)” value was -5.83% [at 21 µM].

As for `C[C@H](CO)N1C[C@H](C)[C@@H](CN(C)Cc2ccc(Cl)c(Cl)c2)Oc2ccc(NC(=O)NC3CCCCC3)cc2CC1=O`, the “rescue activity (ATP increase)” value was 17.5%.

Regarding `C[C@H](CO)N1C[C@H](C)[C@@H](CN(C)Cc2ccc(Cl)c(Cl)c2)Oc2ccc(NC(=O)c3ccncc3)cc2CC1=O`, the “rescue activity (ATP increase)” value is 24.4%.

Consider `C[C@@H]1CN([C@H](C)CO)C(=O)Cc2cc(NC(=O)Nc3ccc(F)cc3)ccc2O[C@H]1CN(C)Cc1ccc(Cl)c(Cl)c1`, for which the “rescue activity (ATP increase)” value is 21.5% [at 21 µM].

As for `C[C@@H]1CN([C@H](C)CO)C(=O)c2cc(NC(=O)C3CCCCC3)ccc2O[C@H]1CN(C)Cc1ccc(Cl)c(Cl)c1`, the “rescue activity (ATP increase)” value was -1.86% [at 21 µM].

For `C[C@@H]1CN([C@@H](C)CO)C(=O)Cc2cc(NC(=O)C3CCCCC3)ccc2O[C@H]1CN(C)Cc1ccc(-c2ccccc2)cc1`, the “rescue activity (ATP increase)” value was 38.7%.

As to `COc1ccc(S(=O)(=O)Nc2ccc3c(c2)C(=O)N([C@@H](C)CO)C[C@H](C)[C@@H](CN(C)S(=O)(=O)c2ccc(F)cc2)OCCCC[C@@H](C)O3)cc1`, the “rescue activity (ATP increase)” value was 17.1%.

Regarding `C[C@@H]1CCCCO[C@H](CN(C)C(=O)Nc2cccc3ccccc23)[C@H](C)CN([C@@H](C)CO)C(=O)c2cc(NC(=O)Nc3ccc4c(c3)OCO4)ccc2O1`, the “rescue activity (ATP increase)” value is 16.8%.

As to `COc1cccc(S(=O)(=O)N(C)C[C@@H]2Oc3ncc(C#CCC(C)C)cc3C(=O)N([C@@H](C)CO)C[C@H]2C)c1`, the “rescue activity (ATP increase)” value was 4.75%.

On to `CC(=O)Nc1cc(-c2nn(C)c(=O)c3ccccc23)ccc1N1CCOCC1`, for which the “rescue activity (ATP increase)” value was 33.7%.

Turning to `C[C@@H]1CCCCO[C@H](CN(C)C(=O)C2CCCCC2)[C@H](C)CN([C@H](C)CO)C(=O)c2cc(NS(=O)(=O)c3ccccc3)ccc2O1`, the “rescue activity (ATP increase)” value was 26.7%.

As to `COc1ccc(CC(=O)Nc2ccc(-c3cn4ccccc4n3)cc2)cc1`, the “rescue activity (ATP increase)” value was -1.98%.

`C[C@@H]1CN([C@@H](C)CO)C(=O)Cc2cc(NC(=O)C3CC3)ccc2O[C@H]1CN(C)Cc1ccc(Oc2ccccc2)cc1`: the “rescue activity (ATP increase)” value is 26.8%.

`C[C@@H]1CN([C@@H](C)CO)C(=O)Cc2cc(NC(=O)C3CCCCC3)ccc2O[C@H]1CN(C)Cc1ccc(Oc2ccccc2)cc1`: the “rescue activity (ATP increase)” value was 17.8%.

As to `CCCCNc1ncnc2c1cnn2Cc1ccc(Cl)cc1`, the “rescue activity (ATP increase)” value is -49%.

For `O=C(CCn1c(SCC(=O)NCc2ccco2)nc2ccccc2c1=O)NCCc1ccccc1`, the “rescue activity (ATP increase)” value is 38.7%.

Regarding `COCCCn1c(SCC(=O)NCc2ccco2)nc2sc3c(c2c1=O)CCC3`, the “rescue activity (ATP increase)” value is 29.6%.

Regarding `COc1ccc(OCC(=O)Nc2nnc(S(=O)(=O)N3CCCCCC3)s2)cc1`, the “rescue activity (ATP increase)” value was -8.53%.

On to `Cc1cnc(C(=O)Nc2nccs2)cn1`, for which the “rescue activity (ATP increase)” value was -34%.

On to `CCN(CC)S(=O)(=O)c1cccc(-c2nnc(SCC(=O)NCCC3=CCCCC3)n2N)c1`, for which the “rescue activity (ATP increase)” value was 5.05%.

As to `CCN(C(C)=O)c1cccc2ccccc12`, the “rescue activity (ATP increase)” value is -3.21%.

On to `CCC(C)NS(=O)(=O)c1ccc(NC(=O)C2CCN(C(=O)c3ccco3)CC2)cc1` (centres undefined), for which the “rescue activity (ATP increase)” value was -1.8%.

Turning to `CCC1CCCCN1S(=O)(=O)c1ccc(NC(=O)C2CCN(C(=O)c3ccco3)CC2)cc1` (centres undefined), the “rescue activity (ATP increase)” value was -13.4%.

`CC1CCN(S(=O)(=O)c2ccc(NC(=O)c3ccco3)cc2)CC1`: the “rescue activity (ATP increase)” value was 3.41%.

For the molecule `CC1CCCN(S(=O)(=O)c2ccc(NC(=O)C3CCN(C(=O)c4ccco4)CC3)cc2)C1` (centres undefined), the “rescue activity (ATP increase)” value is 10.1%.

Turning to `C[C@@H]1CCCCO[C@@H](CN(C)C(=O)Nc2cccc3ccccc23)[C@H](C)CN([C@H](C)CO)C(=O)c2cc(NC(=O)c3ccncc3)ccc2O1`, the “rescue activity (ATP increase)” value was 32.2%.

For the molecule `C[C@H]1CN([C@@H](C)CO)S(=O)(=O)c2ccc(-c3ccc(C(=O)N(C)C)cc3)cc2O[C@@H]1CN(C)C(=O)Cc1ccccn1`, the “rescue activity (ATP increase)” value is 32.9%.

Consider `CCOc1ncnc2c1[nH]c1ccccc12`, for which the “rescue activity (ATP increase)” value is 13.5%.

In the case of `COc1ccc(CN(C)C[C@@H]2Oc3ccc(NC(=O)CCC(F)(F)F)cc3CC(=O)N([C@H](C)CO)C[C@H]2C)cc1`, the “rescue activity (ATP increase)” value was 27.9% [at 21 µM].

`COc1ccc(S(=O)(=O)Nc2ccc3c(c2)C(=O)N([C@H](C)CO)C[C@H](C)[C@@H](CN(C)S(=O)(=O)c2ccc(F)cc2)OCCCC[C@@H](C)O3)cc1`: the “rescue activity (ATP increase)” value was 25.5%.

Turning to `O=C(O)CCC(=O)OCC1CCCCC1`, the “rescue activity (ATP increase)” value is -4.14%.

For `CC(C)NC(=O)Cn1c(=O)n(CC(=O)N2CCCCC2)c(=O)c2sccc21`, the “rescue activity (ATP increase)” value was -3.24%.
